# Reference: the supplement of paper PMC10077471
# Over roughly 1,900 compounds, “excess over highest single agent (ExcessHSA) synergy score, 6x6 matrix” has its median near -83; the lowest 2% begin near -370. What follows is part of a selection rich in the lowest values, with near analogues and random picks from the rest.
# Tested on: NCI-H446
# Experiment: excess over highest single agent (ExcessHSA) synergy score, 6x6 matrix; higher = less synergy (more negative = stronger synergy)
# Conditions: 72 h; CellTiter-Glo viability
row,SMILES,excess over highest single agent
1,CCN1CCN(CC(=O)Nc2ccc(-c3cccc4c(=O)cc(N5CCOCC5)oc34)c3sc4ccccc4c23)CC1 + Cc1sc2c(c1C)C(c1ccc(Cl)cc1)=N[C@@H](CC(=O)OC(C)(C)C)c1nnc(C)n1-2 [NCGC00250412-19],-383
2,O=c1c(-c2ccc(O)cc2)coc2cc(O[C@@H]3O[C@H](CO)[C@@H](O)[C@H](O)[C@H]3O)ccc12 + Cc1sc2c(c1C)C(c1ccc(Cl)cc1)=N[C@@H](CC(=O)OC(C)(C)C)c1nnc(C)n1-2 [NCGC00250412-19],-180
3,CC(=O)O/N=C1/C(c2c(O)[nH]c3cc(Br)ccc23)=Nc2ccccc21 + Cc1sc2c(c1C)C(c1ccc(Cl)cc1)=N[C@@H](CC(=O)OC(C)(C)C)c1nnc(C)n1-2 [NCGC00250412-19],54.4
4,CC(=O)N1CCN(c2ccc(OCc3nn(C)c(C)c3-c3cccc4c(CCCOc5cccc6ccccc56)c(C(=O)O)n(Cc5cccnc5)c34)cc2)CC1 + Cc1sc2c(c1C)C(c1ccc(Cl)cc1)=N[C@@H](CC(=O)OC(C)(C)C)c1nnc(C)n1-2 [NCGC00250412-19],97.8
5,CN(C)CC(=O)N1CCC(c2ccc(NC(=O)c3ncc(C#N)[nH]3)c(C3=CCCCC3)c2)CC1 + Cc1sc2c(c1C)C(c1ccc(Cl)cc1)=N[C@@H](CC(=O)OC(C)(C)C)c1nnc(C)n1-2 [NCGC00250412-19],53.2
6,Nc1ccn([C@@H]2O[C@H](CO)[C@@H](O)C2(F)F)c(=O)n1 + Cc1sc2c(c1C)C(c1ccc(Cl)cc1)=N[C@@H](CC(=O)OC(C)(C)C)c1nnc(C)n1-2 [NCGC00250412-19],-379
7,Cc1cc(OCCCS(C)(=O)=O)cc(C)c1-c1cccc(COc2ccc3c(c2)OC[C@H]3CC(=O)O)c1 + Cc1sc2c(c1C)C(c1ccc(Cl)cc1)=N[C@@H](CC(=O)OC(C)(C)C)c1nnc(C)n1-2 [NCGC00250412-19],-123
8,CN(C)c1ccc2cc(C(=O)N[C@@H](CCCN=C(N)CCl)C(=O)NCc3ccccc3)ccc2c1 + Cc1sc2c(c1C)C(c1ccc(Cl)cc1)=N[C@@H](CC(=O)OC(C)(C)C)c1nnc(C)n1-2 [NCGC00250412-19],-202
9,O=c1[nH]c(=O)n([C@H]2C[C@H](O)[C@@H](CO)O2)cc1F + Cc1sc2c(c1C)C(c1ccc(Cl)cc1)=N[C@@H](CC(=O)OC(C)(C)C)c1nnc(C)n1-2 [NCGC00250412-19],-390
10,O=C1NC(=O)/C(=C/c2ccc3nccc(-c4ccncc4)c3c2)S1 + Cc1sc2c(c1C)C(c1ccc(Cl)cc1)=N[C@@H](CC(=O)OC(C)(C)C)c1nnc(C)n1-2 [NCGC00250412-19],-177
11,Cc1cc(SCc2sc(-c3ccc(C(F)(F)F)cc3)nc2C)ccc1OCC(=O)O + Cc1sc2c(c1C)C(c1ccc(Cl)cc1)=N[C@@H](CC(=O)OC(C)(C)C)c1nnc(C)n1-2 [NCGC00250412-19],-98.3
12,Nc1ccn([C@@H]2O[C@H](CO)[C@@H](O)[C@@H]2O)c(=O)n1 + Cc1sc2c(c1C)C(c1ccc(Cl)cc1)=N[C@@H](CC(=O)OC(C)(C)C)c1nnc(C)n1-2 [NCGC00250412-19],-107
13,Cc1cn([C@@H]2C[C@@H](O)[C@H](CO)O2)c(=O)[nH]c1=O + Cc1sc2c(c1C)C(c1ccc(Cl)cc1)=N[C@@H](CC(=O)OC(C)(C)C)c1nnc(C)n1-2 [NCGC00250412-19],21.8
14,c1ccc2c(CCNc3ccc(Nc4ccncc4)cc3)c[nH]c2c1 + Cc1sc2c(c1C)C(c1ccc(Cl)cc1)=N[C@@H](CC(=O)OC(C)(C)C)c1nnc(C)n1-2 [NCGC00250412-19],-76.1
15,O=c1cc(N2CCOCC2)oc2c(-c3cccc4c3sc3ccccc34)cccc12 + Cc1sc2c(c1C)C(c1ccc(Cl)cc1)=N[C@@H](CC(=O)OC(C)(C)C)c1nnc(C)n1-2 [NCGC00250412-19],-318
16,CN(C)c1ccc(C2Nc3ccc4ccccc4c3C3=C2C(=O)CC(C)(C)C3)cc1Br (stereo not given) + Cc1sc2c(c1C)C(c1ccc(Cl)cc1)=N[C@@H](CC(=O)OC(C)(C)C)c1nnc(C)n1-2 [NCGC00250412-19],-30.1
17,CC1CCN(c2cc(N3CCN(C)CC3)ccc2NC(=O)c2cc(C#N)c[nH]2)CC1 + Cc1sc2c(c1C)C(c1ccc(Cl)cc1)=N[C@@H](CC(=O)OC(C)(C)C)c1nnc(C)n1-2 [NCGC00250412-19],106
18,CCN(CC)CCn1c(=O)c(Cc2ccc(OC)cc2)nc2ccccc21 + Cc1sc2c(c1C)C(c1ccc(Cl)cc1)=N[C@@H](CC(=O)OC(C)(C)C)c1nnc(C)n1-2 [NCGC00250412-19],-47.3
19,O=c1cc(N2CCOCC2)oc2c(-c3ccccc3)cccc12 + Cc1sc2c(c1C)C(c1ccc(Cl)cc1)=N[C@@H](CC(=O)OC(C)(C)C)c1nnc(C)n1-2 [NCGC00250412-19],83.7
20,CCCNC(=O)[C@H]1O[C@@H]1C(=O)N[C@H](C(=O)N1CCC[C@H]1C(=O)OC)[C@@H](C)CC + Cc1sc2c(c1C)C(c1ccc(Cl)cc1)=N[C@@H](CC(=O)OC(C)(C)C)c1nnc(C)n1-2 [NCGC00250412-19],-117
21,O=c1[nH]c(=O)n([C@H]2C[C@H](O)[C@@H](CO)O2)cc1I + Cc1sc2c(c1C)C(c1ccc(Cl)cc1)=N[C@@H](CC(=O)OC(C)(C)C)c1nnc(C)n1-2 [NCGC00250412-19],-172
22,COc1ccc(Nc2nccc(NCCO)n2)cc1 + Cc1sc2c(c1C)C(c1ccc(Cl)cc1)=N[C@@H](CC(=O)OC(C)(C)C)c1nnc(C)n1-2 [NCGC00250412-19],81.9
23,NS(=O)(=O)c1ccc(Nc2nc(OCC3CCCCC3)c3[nH]cnc3n2)cc1 + Cc1sc2c(c1C)C(c1ccc(Cl)cc1)=N[C@@H](CC(=O)OC(C)(C)C)c1nnc(C)n1-2 [NCGC00250412-19],-148
24,Nc1ccn([C@@H]2O[C@H](CO)[C@@H](O)[C@H]2O)c(=O)n1 + Cc1sc2c(c1C)C(c1ccc(Cl)cc1)=N[C@@H](CC(=O)OC(C)(C)C)c1nnc(C)n1-2 [NCGC00250412-19],-268
25,Cc1c(NC(=O)c2ccc(C(C)(C)C)cc2)cccc1-c1cn(C)c(=O)c(Nc2ccc(C(=O)N3CCOCC3)cc2)n1 + Cc1sc2c(c1C)C(c1ccc(Cl)cc1)=N[C@@H](CC(=O)OC(C)(C)C)c1nnc(C)n1-2 [NCGC00250412-19],-90.9
